Results on 40 molecules are retold here after the supplement of paper PMC12067926.

Unmarked numbers belong to inactive results.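 Rule for the calls: active = growth AUC significantly below the DMSO wells by Dunnett test; inactive = the rest.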

The test deals with Community 10. Briefly: relative growth (AUC of 72 h growth curve relative to DMSO control, dAUC) (ratio); higher = more growth (less inhibition), active = hit call of the paper. As to conditions: 20 µM. The method, then: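 Environmental bacterial isolates (Iceland stream sediment and Silwood Park soil) and whole stream-sediment communities were grown in LB from a 1:100 dilution with each pesticide at 20 µM (1% DMSO). A600 was read hourly for 72 h and the area under a spline-fitted growth curve (AUC) was computed. dAUC is the mean AUC of 3 biological replicates divided by the mean AUC of the DMSO controls. Significance was tested by Dunnett's test against the DMSO control.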
Take `COP(=S)(OC)Oc1ccc(SC)c(C)c1`: the relative growth is 0.993.

Take `CC(C)N(C(=O)COc1nnc(C(F)(F)F)s1)c1ccc(F)cc1`: the relative growth is 0.763.

For the molecule `CCOc1ccc(C(C)(C)COCc2cccc(Oc3ccccc3)c2)cc1`, the relative growth was 1.02.

On to `CC1(C)C(C=C(Cl)Cl)C1C(=O)OC(C#N)c1cccc(Oc2ccccc2)c1` (stereo not given), for which the relative growth is 1.21.

Take `O=C(O)COc1ccc(Cl)cc1Cl`: the relative growth is 0.98.

For `O=C(Nc1ccc(F)cc1F)c1cccnc1Oc1cccc(C(F)(F)F)c1`, the relative growth is 0.942.

In the case of `CCNc1nc(Cl)nc(NC(C)C)n1`, the relative growth was 1.04.

As to `C#CCN1C(=O)COc2cc(F)c(N3C(=O)C4=C(CCCC4)C3=O)cc21`, the relative growth is 0.871.

Take `COP(N)(=O)SC` (stereo not given): the relative growth was 0.803.

`CCNC(=O)NC(=O)/C(C#N)=N/OC`: the relative growth was 1.03.

With `C#CCOc1ccc(CCNC(=O)C(OCC#C)c2ccc(Cl)cc2)cc1OC` (stereo not given), the relative growth was 0.982.

`COC(=O)NC(=S)Nc1ccccc1NC(=S)NC(=O)OC`: the relative growth is 0.99.

As for `CC(C)(C)C(O)(CCc1ccc(Cl)cc1)Cn1cncn1` (stereo not given), the relative growth was 0.835.

For `CC(C)(C)c1ccc(CSc2cnn(C(C)(C)C)c(=O)c2Cl)cc1`, the relative growth was 0.941.

For `CCc1cnc(C2=NC(C)(C(C)C)C(=O)N2)c(C(=O)O)c1` (stereo not given), the relative growth was 1.1.

On to `CC1(C)[C@H](/C=C(\Cl)C(F)(F)F)[C@@H]1C(=O)OC(C#N)c1cccc(Oc2ccccc2)c1` (stereo not given in full), for which the relative growth was 0.816.

Consider `COCC(C)N(C(=O)CCl)c1c(C)csc1C` (stereo not given), for which the relative growth was 0.97.

Consider `CC1(C(=O)Nc2ccc(O)c(Cl)c2Cl)CCCCC1`, for which the relative growth is 0.827.

For the molecule `CCCN(CCC)C(=O)SCc1ccccc1`, the relative growth is 0.888.

With `COc1ccc(-c2ccccc2)cc1NNC(=O)OC(C)C`, the relative growth is 0.782.

In the case of `COCC(=O)N(c1c(C)cccc1C)[C@H](C)C(=O)OC`, the relative growth is 0.999.

Consider `CC[C@H](C)[C@H]1O[C@]2(C=C[C@@H]1C)C[C@@H]1C[C@@H](C/C=C(\C)[C@@H](O[C@H]3C[C@H](OC)[C@@H](O[C@H]4C[C@H](OC)[C@@H](O)[C@H](C)O4)[C@H](C)O3)[C@@H](C)/C=C/C=C3\CO[C@@H]4[C@H](O)C(C)=C[C@@H](C(=O)O1)[C@]34O)O2.CO[C@H]1C[C@H](O[C@H]2[C@H](C)O[C@@H](O[C@@H]3/C(C)=C/C[C@@H]4C[C@@H](C[C@]5(C=C[C@H](C)[C@@H](C(C)C)O5)O4)OC(=O)[C@@H]4C=C(C)[C@@H](O)[C@H]5OC/C(=C\C=C\[C@@H]3C)[C@]54O)C[C@@H]2OC)O[C@@H](C)[C@@H]1O`, for which the relative growth was 0.898.

In the case of `Fc1ccc([C@]2(Cn3cncn3)O[C@H]2c2ccccc2Cl)cc1` (racemic), the relative growth was 0.962.

Regarding `O=C(O)CNCP(=O)(O)O`, the relative growth was 0.952.

Consider `CNC(=O)Oc1cccc(/N=C/N(C)C)c1`, for which the relative growth is 0.8.

As to `CC(C1CC1)C(O)(Cn1cncn1)c1ccc(Cl)cc1` (stereo not given), the relative growth is 1.02.

Consider `CCCCN(CCCC)SN(C)C(=O)Oc1cccc2c1OC(C)(C)C2`, for which the relative growth is 0.824.

With `CN/C(=N\[N+](=O)[O-])NCc1cnc(Cl)s1`, the relative growth was 0.931.

For the molecule `CO/N=C(/C(=O)OC)c1ccccc1CO/N=C(\C)c1cccc(C(F)(F)F)c1`, the relative growth was 0.708.

As for `O=C(NC(=O)c1c(F)cccc1F)Nc1ccc(OC(F)(F)C(F)OC(F)(F)F)c(Cl)c1` (stereo not given), the relative growth was 0.965.

On to `CC1(C)C(C=C(Cl)Cl)C1C(=O)OC(C#N)c1ccc(F)c(Oc2ccccc2)c1` (stereo not given), for which the relative growth was 0.911.

Turning to `COP(=S)(OC)SCN1C(=O)c2ccccc2C1=O`, the relative growth is 1.

`Cc1ccc(/N=C/N(C)/C=N/c2ccc(C)cc2C)c(C)c1`: the relative growth is 0.922.

On to `C[N+]1(C)CCCCC1`, for which the relative growth is 1.01.

On to `Clc1ccc(C(c2ccc(Cl)cc2)C(Cl)(Cl)Cl)cc1`, for which the relative growth is 0.832.

Take `CCSC(C)CC1CC(=O)C(/C(CC)=N/OC/C=C/Cl)=C(O)C1` (mixture of isomers): the relative growth was 0.965.

In the case of `Cc1cccc2sc3nncn3c12`, the relative growth is 0.867.

As to `CC1=NNC(=O)N(/N=C/c2cccnc2)C1`, the relative growth is 0.983.

`O=C(NC(=O)c1c(F)cccc1F)Nc1ccc(Cl)cc1`: the relative growth was 0.795.

Turning to `CCc1cccc(C)c1N(C(=O)CCl)[C@@H](C)COC`, the relative growth is 0.929.
